# A number with no mark means an inactive call. Inconclusive results are not listed. Where a call stands in place of a potency, no number is given. Active and inactive are the calls of the source. Unless noted, calls come from the whole dose curve; as a rule, active = well fitted curve in the direction sought with a large enough effect; inconclusive = small, poorly fitted or top-dose-only effect, or another doubt; inactive = no such curve, though single readings can be large; an effect the other way counts as inactive or inconclusive.
# How the values were obtained:
# [1] = molecular target: DNA repair nuclease/redox regulator APEX1 (Homo sapiens) (UniProt P27695); test: qHTS Validation Assay for Inhibitors of the Human Apurinic/apyrimidinic Endonuclease 1 (APE1) (AID 1705;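 note: TAMRA fluorescence gain over two minutes as APE1 cuts a quenched THF abasic duplex; series mostly up to about 57 µM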)
# Procedure, shortened: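 Activity read as rising fluorescence (598 nm emission, 525 nm excitation) from incision of a TAMRA/BHQ-2 duplex carrying a THF abasic site (50 nM). Compound and enzyme sat 15 min at RT before substrate start; signal change between first and third 60-s reads.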
# [2] = Counterscreen for APE1 Inhibitors: Fluorescent Dye Displacement Validation Assay (AID 1707)
# Procedure, shortened: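 Thiazole Orange displacement from dsDNA: 250 nM ThO with 50 nM TAMRA-labelled abasic-site (tetrahydrofuran) duplex in 50 mM Tris-HCl pH7.5, 50mM NaCl, 2 mM MgCl2, 0.01% Tween-20. Loss of endpoint fluorescence (ex 480 nm, em 540 nm) flags DNA binders.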
# [3] = molecular target: Endonuclease 4 (Escherichia coli (strain K12)) (UniProt P0A6C1); test: Counterscreen for APE1 Inhibitors: qHTS Validation Assay for Inhibitors of Endonuclease IV (AID 1708)
# Procedure, shortened: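 E. coli EndoIV at 2 nM final, preincubated 15 min at room temperature with compound, then 50 nM TAMRA/BHQ-2 THF abasic-site duplex added. Buffer: 50 mM Tris-HCl pH 7.5, 50 mM NaCl, 2 mM MgCl2, 1 mM DTT, 0.01% Tween-20. Kinetic fluorescence increase, third minus first read.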
# [4] = qHTS for differential inhibitors of proliferation of Plasmodium falciparum line 7G8 (AID 1815);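 note: potency is the fitted concentration of half-maximal effect; parasite growth measured after three days of incubation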
# [5] = qHTS for differential inhibitors of proliferation of Plasmodium falciparum line Dd2 (AID 1882); conditions: Potency: Plasmodium falciparum Dd2 proliferation inhibition; note: series mostly up to about 29 µM; nearly all actives have a fitted effect of over 65% in size
# Procedure, shortened: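 Dd2-infected erythrocytes (0.3% parasitemia, 2.5% hematocrit final) incubated with compound 72 h at 37 C, 5% CO2; lysed with saponin/Triton buffer containing SYBR Green I, incubated overnight in the dark, then read by fluorescence (485/535 nm). Normalized to 0.29 uM artemisinin and DMSO.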
# [6] = qHTS for differential inhibitors of proliferation of Plasmodium falciparum line W2 (AID 1883); conditions: Potency: Plasmodium falciparum W2 proliferation inhibition;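 note: potency is the fitted concentration of half-maximal effect; parasites grown with compound for 72 h before lysis and staining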
# [7] = molecular target: ATP-dependent DNA helicase Q1 (Homo sapiens) (UniProt P46063); test: qHTS Validation Assay for Inhibitors of RecQ-Like Dna Helicase 1 (RECQ1) (AID 2353)
# Procedure, shortened: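 50 nM RECQ1T1 preincubated 15 min with compound in Tris pH 8.0 buffer with MgCl2, DTT, Tween-20 and 2.5 ug/ml poly(dI-dC); started with 200 nM TAMRA/BHQ-2 forked duplex and 2 mM ATP. Unwinding read as fluorescence (525/598 nm), two reads 2 h apart.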
# [8] = Quantitative high throughput screen for delayed death inhibitors of the malarial parasite plastid, 48 hour incubation (AID 488752); note: nearly all actives have a fitted effect of over 65% in size
# Procedure, shortened: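 Erythrocytes infected with firefly luciferase-expressing P. falciparum (2% hematocrit, 0.1% parasitemia) cultured with compound for 48 h at 37 C, 5% CO2, in RPMI 1640/0.5% Albumax. Growth inhibition read as loss of luminescence.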
# [9] = molecular target: M-phase phosphoprotein 8 (Homo sapiens) (UniProt Q99549); test: qHTS Validation Assay for Inhibitors for MPP8 Chromodomain Interactions with Methylated Histone Tails (AID 488949);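 note: AlphaScreen signal from MPP8 chromodomain bound to biotinylated H3K9me3 peptide; top concentration of the series differs between compounds; nearly all actives have a fitted effect of over 55% in size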
# Procedure, shortened: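 AlphaScreen proximity signal from streptavidin donor and Ni-chelate acceptor beads (10 ug/mL each) reported binding of MPP8 to trimethyl-K9 H3(1-18) peptide, both at 50 nM. The complex formed 30 min before a 30 min compound exposure at room temperature, in PBS pH 7.4.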
# [10] = molecular target: Transient receptor potential cation channel subfamily V member 1 (Homo sapiens) (UniProt Q8NER1); test: HTS Assay for Compounds that Act as Enhancers of the Vanilloid Receptor 1 (AID 488979)
# Procedure, shortened: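 TRPV1 cells loaded with Fluo-8 calcium dye; compound added and Ca2+ signal (ex 480/em 520 nm) followed 3 min, then capsaicin at EC20 added and read 2 more min to detect enhancement.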
# [11] = molecular target: Thyrotropin receptor (Homo sapiens) (UniProt P16473); test: qHTS Assay for Antagonists of the Thyroid Stimulating Hormone Receptor (AID 488980); note: series mostly up to about 58 µM
# Procedure, shortened: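 Inhibition of cAMP raised by EC80 TSH (4 nM final) was read by HTRF, with lysate cAMP competing against cAMP-d2 for cryptate antibody after 30 min at room temperature. The cells were transfected HEK293 held in phosphodiesterase inhibitor RO 20-1724 at 70 uM.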
# [12] = molecular target: Thyrotropin-releasing hormone receptor (Homo sapiens) (UniProt P34981); test: qHTS for Small Molecule Agonists and Allosteric Enhancers of Human TRH Receptor: Validation Screen for Agonists (AID 493127;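 active = calcium activation more than 3 SD above the typical response in the agonist read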); conditions: TRH receptor agonist cell assay; at 2 µM; stronger effect = higher value
# Procedure, shortened: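 TRHR cells loaded with fluo-8 calcium dye; FDSS kinetic fluorescence (Ex 480/Em 530) read at 1 s/cycle after 23 nL compound addition. Agonist-mode calcium response recorded before the 10 nM TRH (EC20) addition.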
# [13] = molecular target: Galactokinase (Homo sapiens) (UniProt P51570); test: qHTS Validation Assay for Inhibitors of Human Galactokinase (GALK) (AID 493189)
# Procedure, shortened: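 Inhibition was measured as remaining ATP, detected by luciferase luminescence after a 1 h room-temperature reaction. Final conditions: 5 nM GALK, 100 uM galactose, 35 uM ATP, pH 8.0 HEPES buffer.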
# [14] = Validation screen for small molecules that induce DNA re-replication in SW480 colon adenocarcinoma cells (AID 504364)
# Procedure, shortened: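 SW480 cells (250/well) exposed 48 h at 37 C, 5% CO2, then Hoechst-stained 40 min. Nuclear DNA content imaged by fluorescence scanning (405 nm excitation, 500-530 nm emission); re-replication scored as increased nuclei with elevated intensity.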
# [15] = molecular target: Cytochrome P450 3A4 (Homo sapiens) (UniProt P08684); test: qHTS Assay for Inhibitors and Substrates of Cytochrome P450 3A4 (AID 884); note: potency is the fitted concentration of half-maximal effect; nearly all actives have a fitted effect of over 50% in size
# Procedure, shortened: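 20 nM human CYP3A4 with 25 uM Luciferin-PPXE (at KM) in 200 mM KPO4, preincubated 10 min with compound; NADPH regeneration started a 60 min RT reaction. Luciferin detected by luminescence, normalized to 57 uM ketoconazole as full inhibition.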
# [16] = molecular target: Ubiquitin carboxyl-terminal hydrolase 1 (Homo sapiens) (UniProt O94782); test: Inhibitors of USP1/UAF1: Pilot qHTS (AID 504865);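 note: rhodamine fluorescence freed from ubiquitin-rhodamine substrate followed over time; top concentration of the series differs between compounds; nearly all actives have a fitted effect of over 35% in size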
# Procedure, shortened: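 Deubiquitinase activity followed as kinetic rhodamine fluorescence release from 150 nM Ub-Rho. 1 nM USP1/UAF1 with compound, after 15 min room-temperature preincubation, in HEPES pH 7.8 buffer containing TCEP, EDTA, BSA and Tween-20.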
# [17] = molecular target: DNA dC->dU-editing enzyme APOBEC-3G (Homo sapiens) (UniProt Q9HC16); test: qHTS for inhibitors of Vif-A3G interactions: Validation (AID 588379)
# Procedure, shortened: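 HeLa cells stably expressing Vif and A3G-eYFP, 700 cells/well, incubated overnight at 37 deg C, then exposed to compound overnight at 37 deg C. Inhibition of Vif-mediated degradation read as increased yellow fluorescence (Ex 488/Em 500-530) by laser-scanning cytometry.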
# [18] = molecular target: Rap guanine nucleotide exchange factor 4 (Homo sapiens) (UniProt Q8WZA2); test: Confirmatory qHTS for antagonist of cAMP-regulated guanine nucleotide exchange factor 4 (EPAC2) (AID 1645885); note: nearly all actives have a fitted effect of over 25% in size
# [19] = qHTS for differential inhibitors of proliferation of Plasmodium falciparum line GB4 (AID 1816); conditions: Potency: Plasmodium falciparum GB4 proliferation inhibition;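 note: potency is the fitted concentration of half-maximal effect; parasite growth measured after 72 h incubation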
# [20] = qHTS for differential inhibitors of proliferation of Plasmodium falciparum line 3D7 (AID 1876); note: potency is the fitted concentration of half-maximal effect
# [21] = qHTS Assay for Modulators of Human Peripheral Myelin Protein 22 (PMP22) Expression/Activity (AID 1967; active = well fitted curve in the direction sought with a large enough effect in the signal ratio; the % refers to the signal ratio)
# Procedure, shortened: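 Readout is the corrected green/red luminescence ratio after 24 h compound exposure, normalised to untreated cells (0%). Engineered MSC80 mouse Schwann cells express green luciferase from the mouse Pmp22 promoter and red luciferase from EF-alpha as internal control.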
# [22] = molecular target: Ferritin light chain (Equus caballus) (UniProt P02791); test: qHTS Validation Assay for Identification of Novel General Anesthetics (AID 2323); note: series mostly up to about 77 µM
# Procedure, shortened: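 Competitive displacement of the profluorescent anesthetic 1-AMA (50% saturated, PBS) from 10 uM apoferritin, 10 min, room temperature. Activity is normalized 380/535 nm fluorescence; concentration-response fitted with a four-parameter Hill equation.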
# [23] = molecular target: RecQ-like DNA helicase BLM (Homo sapiens) (UniProt P54132); test: qHTS Validation Assay for Inhibitors of Bloom's syndrome helicase (BLM) (AID 2364)
# Procedure, shortened: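 50 nM BLM preincubated 15 min at room temperature with compound in pH 8.0 Tris buffer containing 2.5 ug/ml poly(dI-dC); started with 200 nM TAMRA/BHQ-2 forked duplex and 2 mM ATP (final). Unwinding read as TAMRA fluorescence increase, two reads 2 h apart.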
# [24] = Validation screen for small molecules that induce DNA re-replication in MCF 10A normal breast cells (AID 463097); note: nearly all actives have a fitted effect of over 60% in size
# Procedure, shortened: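 Read-out is Hoechst total nuclear intensity by fluorescence scanning imager, flagging increased high-DNA-content nuclei. Compounds were incubated with MCF 10A cells for 48 hr (37 C, 5% CO2) before 40 min staining.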
# [25] = molecular target: Rap guanine nucleotide exchange factor 3 (Homo sapiens) (UniProt O95398); test: Counterscreen qHTS for antagonist of cAMP-regulated guanine nucleotide exchange factor 3 (EPAC1) (AID 1645888);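 note: fluorescence loss as bound BODIPY-GDP is released from Rap1B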
# Procedure, shortened: (§1)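 Rap1B–BODIPY-GDP (250 nM) with 50 uM GDP; compounds pin-transferred to 9.74 nM–152 uM final (activator) or from 7.32 nM upwards (inhibitor). Fluorescence Ex/Em 480/540 nm read at 5 and 30 min, then after adding cAMP or buffer, at room temperature.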
# [26] = molecular target: Rap guanine nucleotide exchange factor 3 (Homo sapiens) (UniProt O95398); test: Counterscreen qHTS for agonist of cAMP-regulated guanine nucleotide exchange factor 3 (EPAC1) (AID 1645889); note: potency is the fitted concentration of half-maximal effect; nearly all actives have a fitted effect of over 40% in size
# Procedure, shortened: as §1
# Chain of Rap guanine nucleotide exchange factor 3 (Homo sapiens) (O95398 whole entry, looked up): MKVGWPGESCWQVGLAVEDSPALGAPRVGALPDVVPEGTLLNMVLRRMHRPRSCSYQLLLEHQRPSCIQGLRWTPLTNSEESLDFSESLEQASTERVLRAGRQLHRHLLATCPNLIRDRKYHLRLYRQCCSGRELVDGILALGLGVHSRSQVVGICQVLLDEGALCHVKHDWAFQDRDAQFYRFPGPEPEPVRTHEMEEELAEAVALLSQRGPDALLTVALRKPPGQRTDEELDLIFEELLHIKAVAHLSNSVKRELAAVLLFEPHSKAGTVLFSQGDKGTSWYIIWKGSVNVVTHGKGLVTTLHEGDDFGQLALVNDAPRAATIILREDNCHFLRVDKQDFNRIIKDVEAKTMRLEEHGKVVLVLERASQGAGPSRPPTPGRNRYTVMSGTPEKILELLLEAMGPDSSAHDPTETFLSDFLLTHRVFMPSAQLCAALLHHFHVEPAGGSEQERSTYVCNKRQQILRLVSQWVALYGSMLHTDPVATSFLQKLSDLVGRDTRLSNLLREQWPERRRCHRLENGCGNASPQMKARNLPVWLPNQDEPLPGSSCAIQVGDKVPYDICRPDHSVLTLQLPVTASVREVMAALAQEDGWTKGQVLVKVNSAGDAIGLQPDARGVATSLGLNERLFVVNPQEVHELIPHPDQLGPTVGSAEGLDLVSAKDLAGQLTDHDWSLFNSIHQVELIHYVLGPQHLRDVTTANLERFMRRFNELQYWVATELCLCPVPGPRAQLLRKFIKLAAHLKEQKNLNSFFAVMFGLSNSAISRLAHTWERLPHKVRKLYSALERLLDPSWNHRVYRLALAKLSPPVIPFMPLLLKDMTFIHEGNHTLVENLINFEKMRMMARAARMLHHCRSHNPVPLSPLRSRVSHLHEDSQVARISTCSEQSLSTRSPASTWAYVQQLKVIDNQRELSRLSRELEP
# Chain of Galactokinase (Homo sapiens) (P51570 whole entry, looked up): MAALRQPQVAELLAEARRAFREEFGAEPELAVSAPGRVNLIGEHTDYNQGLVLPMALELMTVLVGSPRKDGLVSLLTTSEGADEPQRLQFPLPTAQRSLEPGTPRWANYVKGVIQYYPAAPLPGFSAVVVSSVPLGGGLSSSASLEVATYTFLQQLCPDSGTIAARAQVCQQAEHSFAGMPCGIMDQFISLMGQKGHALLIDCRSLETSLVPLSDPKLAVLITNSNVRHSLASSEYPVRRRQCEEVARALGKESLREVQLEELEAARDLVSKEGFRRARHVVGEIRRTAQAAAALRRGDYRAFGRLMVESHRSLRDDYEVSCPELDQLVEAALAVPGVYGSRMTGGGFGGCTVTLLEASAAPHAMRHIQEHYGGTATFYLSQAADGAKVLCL
# Chain of Thyrotropin receptor (Homo sapiens) (P16473 whole entry, looked up): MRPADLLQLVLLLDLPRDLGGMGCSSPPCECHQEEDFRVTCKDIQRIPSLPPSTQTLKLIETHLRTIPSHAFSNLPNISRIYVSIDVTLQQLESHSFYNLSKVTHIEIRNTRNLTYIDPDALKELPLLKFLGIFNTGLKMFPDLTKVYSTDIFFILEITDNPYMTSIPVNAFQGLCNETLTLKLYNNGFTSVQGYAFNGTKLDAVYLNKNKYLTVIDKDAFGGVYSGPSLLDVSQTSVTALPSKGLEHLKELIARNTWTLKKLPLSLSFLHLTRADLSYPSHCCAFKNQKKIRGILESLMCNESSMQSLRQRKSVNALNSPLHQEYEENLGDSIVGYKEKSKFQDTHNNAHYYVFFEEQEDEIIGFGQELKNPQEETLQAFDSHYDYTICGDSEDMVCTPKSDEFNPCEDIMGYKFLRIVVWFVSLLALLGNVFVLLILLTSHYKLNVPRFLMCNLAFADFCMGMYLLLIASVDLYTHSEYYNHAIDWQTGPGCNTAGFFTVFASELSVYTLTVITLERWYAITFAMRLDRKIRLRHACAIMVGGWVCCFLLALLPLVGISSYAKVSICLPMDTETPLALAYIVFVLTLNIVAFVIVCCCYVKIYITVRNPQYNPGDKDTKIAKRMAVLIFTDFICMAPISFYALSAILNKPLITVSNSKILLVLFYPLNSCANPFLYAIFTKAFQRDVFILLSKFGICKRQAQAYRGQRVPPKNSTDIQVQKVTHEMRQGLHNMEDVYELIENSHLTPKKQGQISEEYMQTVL
# Chain of ATP-dependent DNA helicase Q1 (Homo sapiens) (P46063 whole entry, looked up): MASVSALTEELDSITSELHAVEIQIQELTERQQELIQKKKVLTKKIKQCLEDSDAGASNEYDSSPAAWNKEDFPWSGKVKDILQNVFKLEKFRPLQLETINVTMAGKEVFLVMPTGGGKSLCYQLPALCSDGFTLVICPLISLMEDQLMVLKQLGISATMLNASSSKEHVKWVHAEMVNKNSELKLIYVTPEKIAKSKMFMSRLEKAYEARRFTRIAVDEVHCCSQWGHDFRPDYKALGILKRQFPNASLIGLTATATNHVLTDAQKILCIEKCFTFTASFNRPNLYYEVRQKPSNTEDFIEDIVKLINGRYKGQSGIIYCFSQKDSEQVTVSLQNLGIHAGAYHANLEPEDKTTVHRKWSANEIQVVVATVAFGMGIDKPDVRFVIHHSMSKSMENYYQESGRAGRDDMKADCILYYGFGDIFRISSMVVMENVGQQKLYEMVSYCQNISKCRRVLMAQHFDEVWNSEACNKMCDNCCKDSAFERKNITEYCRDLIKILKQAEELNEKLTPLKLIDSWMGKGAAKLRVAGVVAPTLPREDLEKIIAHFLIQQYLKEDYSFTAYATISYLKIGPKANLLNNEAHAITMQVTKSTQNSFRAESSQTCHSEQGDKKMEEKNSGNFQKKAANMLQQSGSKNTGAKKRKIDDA
# Chain of DNA repair nuclease/redox regulator APEX1 (Homo sapiens) (P27695 whole entry, looked up): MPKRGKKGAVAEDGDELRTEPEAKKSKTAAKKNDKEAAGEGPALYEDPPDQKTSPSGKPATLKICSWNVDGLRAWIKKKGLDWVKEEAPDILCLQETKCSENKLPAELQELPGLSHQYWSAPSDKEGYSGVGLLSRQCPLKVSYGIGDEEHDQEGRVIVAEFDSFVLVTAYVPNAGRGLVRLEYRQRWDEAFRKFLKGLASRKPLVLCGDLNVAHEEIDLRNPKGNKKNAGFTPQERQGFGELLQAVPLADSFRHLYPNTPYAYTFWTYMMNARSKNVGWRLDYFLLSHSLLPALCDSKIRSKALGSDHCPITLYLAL
# Chain of M-phase phosphoprotein 8 (Homo sapiens) (Q99549 whole entry, looked up): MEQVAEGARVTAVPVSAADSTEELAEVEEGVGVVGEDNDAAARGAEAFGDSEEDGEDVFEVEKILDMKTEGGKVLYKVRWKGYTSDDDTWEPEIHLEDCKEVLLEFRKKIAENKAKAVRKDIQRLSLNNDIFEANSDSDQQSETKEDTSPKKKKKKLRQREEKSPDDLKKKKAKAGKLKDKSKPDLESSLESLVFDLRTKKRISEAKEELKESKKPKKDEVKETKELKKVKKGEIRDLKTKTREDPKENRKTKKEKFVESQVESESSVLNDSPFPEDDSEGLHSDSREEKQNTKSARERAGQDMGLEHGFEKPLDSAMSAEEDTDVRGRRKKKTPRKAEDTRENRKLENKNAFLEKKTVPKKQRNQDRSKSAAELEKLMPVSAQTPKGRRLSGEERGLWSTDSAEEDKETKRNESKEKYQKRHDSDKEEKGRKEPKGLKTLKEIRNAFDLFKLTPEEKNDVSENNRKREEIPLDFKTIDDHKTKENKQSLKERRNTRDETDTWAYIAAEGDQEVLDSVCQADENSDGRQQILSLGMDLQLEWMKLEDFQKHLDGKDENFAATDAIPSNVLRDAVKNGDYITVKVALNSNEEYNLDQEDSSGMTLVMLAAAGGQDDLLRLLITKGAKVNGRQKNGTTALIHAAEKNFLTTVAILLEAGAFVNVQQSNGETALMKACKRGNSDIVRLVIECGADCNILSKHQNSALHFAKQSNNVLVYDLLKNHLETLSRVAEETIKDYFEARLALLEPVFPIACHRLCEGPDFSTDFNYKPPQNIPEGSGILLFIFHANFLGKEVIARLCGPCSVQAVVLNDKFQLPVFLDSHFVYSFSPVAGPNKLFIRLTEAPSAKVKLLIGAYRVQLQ
# Chain of Rap guanine nucleotide exchange factor 4 (Homo sapiens) (Q8WZA2 whole entry, looked up): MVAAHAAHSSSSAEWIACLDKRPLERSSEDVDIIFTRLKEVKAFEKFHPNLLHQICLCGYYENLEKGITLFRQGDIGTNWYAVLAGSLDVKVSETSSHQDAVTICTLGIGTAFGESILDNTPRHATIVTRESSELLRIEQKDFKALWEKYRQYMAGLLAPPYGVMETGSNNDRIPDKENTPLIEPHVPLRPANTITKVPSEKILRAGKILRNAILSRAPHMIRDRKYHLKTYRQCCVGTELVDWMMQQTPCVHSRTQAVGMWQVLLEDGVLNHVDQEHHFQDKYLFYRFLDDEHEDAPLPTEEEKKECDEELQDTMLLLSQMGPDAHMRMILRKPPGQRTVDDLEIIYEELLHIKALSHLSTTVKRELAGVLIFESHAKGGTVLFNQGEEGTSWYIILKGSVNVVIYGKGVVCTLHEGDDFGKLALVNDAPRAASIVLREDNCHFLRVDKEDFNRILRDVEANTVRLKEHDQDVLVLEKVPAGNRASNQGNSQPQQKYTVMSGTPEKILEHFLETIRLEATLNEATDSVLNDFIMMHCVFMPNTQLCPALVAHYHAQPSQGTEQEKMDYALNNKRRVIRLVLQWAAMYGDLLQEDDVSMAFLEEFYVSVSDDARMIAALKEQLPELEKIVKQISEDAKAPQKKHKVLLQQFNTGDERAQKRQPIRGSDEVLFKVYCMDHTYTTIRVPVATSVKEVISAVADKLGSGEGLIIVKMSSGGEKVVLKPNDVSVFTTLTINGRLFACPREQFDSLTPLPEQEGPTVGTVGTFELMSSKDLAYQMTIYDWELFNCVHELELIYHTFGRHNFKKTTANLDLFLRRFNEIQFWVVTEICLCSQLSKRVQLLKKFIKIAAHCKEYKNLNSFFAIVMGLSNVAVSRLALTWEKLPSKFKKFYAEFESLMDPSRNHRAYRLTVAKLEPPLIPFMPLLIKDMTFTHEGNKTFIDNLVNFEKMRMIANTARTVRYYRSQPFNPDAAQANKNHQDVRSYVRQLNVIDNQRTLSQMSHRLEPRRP
smiles,measurement,setting,value
C#C[C@]1(O)CC[C@H]2C3CCC4=Cc5oncc5CC4(C)C3CCC21C (some centres not stated),Potency,[1],inactive
same,outcome,[2],inactive
same,Potency,[3],inactive
same,Potency,[4],8.91 µM (active)
same,Potency,[5],inactive
same,Potency,[6],8.91 µM (active)
same,outcome,[7],inactive
same,Potency,[8],inactive
same,Potency,[9],inactive
same,outcome,[10],inactive
same,outcome,[11],inactive
same,activation,[12],1.44%
same,outcome,[13],inactive
same,Potency,[14],inactive
COc1ccc(/C=C/C(=O)c2cccs2)c(OC)c1,Potency,[15],6.31 µM (active)
same,Potency,[16],inactive
same,outcome,[17],inactive
same,Potency,[18],inactive
CN1CCN(CC/C=C2/c3ccccc3Sc3ccc(S(=O)(=O)N(C)C)cc32)CC1,Potency,[1],inactive
same,outcome,[2],inactive
same,Potency,[4],7.08 µM (active)
same,Potency,[19],11.2 µM (active)
same,Potency,[20],10 µM (active)
same,Potency,[5],inactive
same,Potency,[6],5.01 µM (active)
same,outcome,[21],inactive
same,outcome,[22],inactive
same,outcome,[7],inactive
same,Potency,[23],inactive
same,Potency,[24],inactive
same,outcome,[11],inactive
same,outcome,[13],inactive
same,Potency,[14],inactive
Oc1ccc(/C(Cc2ccccn2)=N\Nc2ccccc2)c(O)c1,Potency,[25],inactive
CN1c2ccsc2/C(=N/Nc2ccccc2)CS1(=O)=O,Potency,[25],inactive
COc1ccc(C(=O)Nc2ccccc2C(=O)O)cc1NC(=O)C(c1ccccc1)c1ccccc1,Potency,[26],112 µM (active)
Clc1ccc(C2Nc3cccc4cccc(c34)N2)c(Cl)c1,Potency,[25],inactive

# Source: PubChem BioAssay (NCATS)
